Read-out in assay [1]: Monokine induced gamma interferon (MIG), CXCL9 (gene 4283)
Nature of the assay: BSK_3C_MIG: BioMAP Diversity Plus: 3C Assay for Monokine induced gamma interferon (MIG) Biomarker Activity (AID 2283021).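 For AC50: MIG protein level measured by immunoassay in the treated endothelial cultures.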 Conditions: primary human endothelial cells (HUVEC); actives raise or lower the signal. In outline:
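Primary human umbilical vein endothelial cells in the 3C system were exposed to chemical for 24 h, after which MIG was quantified by ELISA. Activity was fitted bidirectionally against DMSO as negative control and baseline.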

For assay [2], the target named is human Vitamin D Receptor (VDR), VDR (gene 7421) (UniProt P11473). Kind of assay: ATG_VDR_TRANS: Attagene TRANS-FACTORIAL HepG2 Assay for human Vitamin D Receptor (VDR) (AID 2283022; active = hit-call score of the fitted dose curve at least 0.9, where 1 is the maximum). In outline:
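HepG2 cells were transiently transfected with GAL4-UAS reporter units and a chimeric VDR-Gal4 construct, then dosed for 24 hours. Reporter mRNA was quantified by RT-PCR, fluorescent labeling, HpaI digestion and capillary electrophoresis; gain of signal analysed vs DMSO.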

A short description of assay [3]: BSK_3C_SRB: Viability Assessment in the BioMAP Diversity Plus: 3C Assay (AID 2283023).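 Note: fitted both ways against DMSO so a hit may be signal rise or drop.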 To be noted: primary human endothelial cells (HUVEC). In outline: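 Human umbilical vein endothelial cells in the 3C system, treated 24 h. Total protein measured by 0.1% sulforhodamine B staining after 10% TCA fixation, read at 560 nm; bidirectional fit versus DMSO.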
Read-out in assay [4]: Matrix Metallopeptidase 1 (MMP1), MMP1 (gene 4312)
Nature of the assay: BSK_BE3C_MMP1: BioMAP Diversity Plus: BE3C Assay for Matrix Metallopeptidase 1 (MMP1) Biomarker Activity (AID 2283024). To be noted: primary human bronchial epithelial cells; actives raise or lower the signal. In outline: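 Primary human bronchial epithelial cells were dosed with test chemicals, and MMP1 levels were measured by ELISA 24 h later. Data were fitted bidirectionally against DMSO as the negative control and activity baseline.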

A short description of assay [5]: BSK_3C_Vis: BioMAP Diversity Plus: 3C Assay for Morphology Visualization (AID 2283025).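 Note: fitted both ways so gain or loss versus DMSO counts.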 Conditions: primary human endothelial cells (HUVEC). In outline: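 Human umbilical vein endothelial cells in the 3C system were imaged by light microscopy 24 h after chemical dosing to record cell morphology. Activity was fitted bidirectionally against DMSO as negative control and baseline; the endpoint serves as a background control.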

Read-out in assay [6]: Pselectin, SELP (gene 6403)
Kind of assay: BSK_4H_Pselectin: BioMAP Diversity Plus: 4H Assay for Pselectin Biomarker Activity (AID 2283026). To be noted: primary human endothelial cells (HUVEC); actives raise or lower the signal. The method, boiled down:
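Primary human umbilical vein endothelial cells were exposed to test chemical for 24 h, then cell-surface P-selectin was quantified by ELISA. Activity was fitted bidirectionally against DMSO as negative control and baseline.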

Assay [7] is described as follows: BSK_4H_SRB: Viability Assessment in the BioMAP Diversity Plus: 4H Assay (AID 2283027).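 For AC50: curves fitted both ways versus DMSO so AC50 may be loss or gain.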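 Note: cells exposed to compound for 24 h before staining.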 To be noted: primary human endothelial cells (HUVEC). In outline:
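Human umbilical vein endothelial cells, 24 h after chemical dosing; total protein measured by 0.1% sulforhodamine B staining after 10% TCA fixation, read at 560 nm. Bidirectional fitting against DMSO.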

Assay [8] is described as follows: BSK_BE3C_SRB: Viability Assessment in the BioMAP Diversity Plus: BE3C Assay (AID 2283028).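 For AC50: fitted both ways so AC50 may mark signal gain or loss versus DMSO.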 To be noted: primary human bronchial epithelial cells. The method, boiled down: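 Human bronchial epithelial primary cells in confluent culture, 24 h after chemical dosing; total protein by 0.1% SRB staining after 10% TCA fixation, read at 560 nm. Bidirectional fitting versus DMSO baseline.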

Read-out in assay [9]: Thrombomodulin, THBD (gene 7056)
Kind of assay: BSK_3C_Thrombomodulin: BioMAP Diversity Plus: 3C Assay for Thrombomodulin Biomarker Activity (AID 2283029). Conditions: primary human endothelial cells (HUVEC); actives raise or lower the signal. The method, boiled down:
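Primary human umbilical vein endothelial cells (3C system) were exposed to chemical for 24 h, then thrombomodulin levels were measured by ELISA. Activity was fitted bidirectionally against the DMSO negative control as baseline.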

Read-out in assay [10]: Urokinase-type plasminogen activator receptor (uPAR), PLAUR (gene 5329)
Nature of the assay: BSK_4H_uPAR: BioMAP Diversity Plus: 4H Assay for Urokinase-type plasminogen activator receptor (uPAR) Biomarker Activity (AID 2283030). Conditions: primary human endothelial cells (HUVEC); actives raise or lower the signal. In outline:
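Human umbilical vein endothelial cells in the 4H system, 24 h after chemical dosing. Cell-surface uPAR measured by ELISA, fitted in both directions versus DMSO; cytotoxicity checked by SRB total protein in parallel cultures.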

Several values for one entry are separate records, joined by “and”; a condition that tells them apart may be missing. Equal entries are not always repeated. Records with an inconclusive call do not appear. More than one record can exist for a structure, and the calls need not agree. Activity calls are given as the source filed them. Rule for the calls, unless noted: active = hit-call score of the fitted dose curve at least 0.9, where 1 is the maximum; inactive = score below 0.9.

Sequence of human Vitamin D Receptor (VDR), VDR (gene 7421) (P11473 whole entry, looked up, the tested form may be a part): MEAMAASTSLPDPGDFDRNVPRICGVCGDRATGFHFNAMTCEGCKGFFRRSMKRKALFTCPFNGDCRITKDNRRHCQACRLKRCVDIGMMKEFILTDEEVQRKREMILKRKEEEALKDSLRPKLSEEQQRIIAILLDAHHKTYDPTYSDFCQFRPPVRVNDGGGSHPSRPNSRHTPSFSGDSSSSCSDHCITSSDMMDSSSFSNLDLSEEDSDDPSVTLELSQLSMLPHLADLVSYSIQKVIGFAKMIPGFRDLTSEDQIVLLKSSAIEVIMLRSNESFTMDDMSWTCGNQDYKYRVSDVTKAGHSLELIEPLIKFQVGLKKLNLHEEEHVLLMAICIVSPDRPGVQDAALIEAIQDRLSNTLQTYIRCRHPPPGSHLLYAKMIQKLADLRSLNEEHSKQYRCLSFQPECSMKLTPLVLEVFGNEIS

For the compound `C[C@]12CCC(=O)C=C1CC[C@@H]1[C@@H]2CC[C@@]2(C)[C@H]1CC[C@]2(C)O`, the result in [1], in [2], in [5], in assay [6], in assay [7] and in assay [8] was inactive. For the same compound, the outcome in assay [9] and in [10] was inactive. In addition, the AC50 (as a rule, the midpoint of the concentration-response curve, whichever way the signal moves) in assay [3] is 28.3 µM (active); in [4] it was 9.79 µM (active).

In the case of `Cc1ccccc1[N+](=O)[O-]`, the outcome in assay [1], in [2], in [3], in assay [4], in assay [5] and in assay [6] was inactive. The outcome in assay [7], in assay [8], in [9] and in assay [10] was inactive.

For `O=S(=O)(O)C(F)(F)C(F)(F)C(F)(F)C(F)(F)C(F)(F)C(F)(F)F`, the result in assay [1], in [2], in [3], in assay [4], in [5] and in assay [6] was inactive. Moreover, the result in assay [7], in assay [8], in assay [9] and in assay [10] was inactive. In addition, the AC50 in assay [4] is 44.3 µM (active) and 37.7 µM (active); in assay [6], 17.2 µM (active).

With `Cc1cc2c3c(c1)C(c1ccccc1)=N[C@@H](NC(=O)c1ccncc1)C(=O)N3CC2`, the result in [1], in assay [2], in assay [3], in assay [4], in [5] and in assay [6] was inactive. Also, the result in [7], in [8], in assay [9] and in assay [10] was inactive.

For `O=C(N[C@H]1CN2CCC1CC2)c1cc2ccoc2cn1`, the outcome in [1], in assay [2], in assay [3], in assay [4], in assay [5] and in [6] was inactive. For the same compound, the outcome in assay [7], in assay [8], in [9] and in [10] was inactive.

Consider `Cc1ccccc1O`, for which the outcome in [1], in assay [2], in assay [3], in [4], in assay [5] and in assay [6] was inactive. Also, the outcome in [7], in assay [8], in assay [9] and in assay [10] was inactive.

With `c1cc2ccc3cccc4ccc(c1)c2c34`, the result in assay [1], in assay [2], in assay [3], in [4], in assay [5] and in assay [6] was inactive. Moreover, the outcome in assay [7], in [8], in [9] and in assay [10] was inactive.

As for `Nc1ccc(-c2ccc(N)cc2)cc1`, the result in [1], in [2], in assay [3], in [4], in assay [5] and in assay [6] was inactive. In addition, the outcome in assay [7], in [8], in assay [9] and in assay [10] was inactive.

With `O=C(O)C(F)(F)C(F)(F)C(F)(F)C(F)(F)C(F)(F)C(F)(F)C(F)(F)C(F)(F)F`, the result in [1], in assay [2], in assay [3], in [4], in [5] and in assay [6] was inactive. Further, the outcome in assay [7], in assay [9] and in assay [10] was inactive. The AC50 in assay [3] is 54.3 µM (active) and 51.6 µM (active); in assay [4] it was 52.4 µM (active) and 50.9 µM (active); in assay [7], 44 µM (active) and 46.1 µM (active); in [8] it was 34.8 µM (active) and 49.8 µM (active).

For the compound `C1CC2OC2CC1C1CO1` (stereo not drawn), the outcome in assay [1], in assay [2], in assay [3], in assay [4], in [5] and in assay [6] was inactive. The outcome in assay [7], in [8], in assay [9] and in assay [10] was inactive.

Turning to `O=C(O)C(F)(F)C(F)(F)C(F)(F)C(F)(F)C(F)(F)C(F)(F)C(F)(F)C(F)(F)C(F)(F)F`, the AC50 in assay [1] was 58.5 µM (active) and 52.5 µM (active); in assay [3], 31.3 µM (active) and 53 µM (active) and 51.6 µM (active); in assay [4] it was 32.4 µM (active); in assay [6], 50.1 µM (active) and 49.5 µM (active); in [7] it was 36.5 µM (active) and 52.1 µM (active) and 55 µM (active); in [8] it was 29.6 µM (active) and 12.6 µM (active) and 15.8 µM (active). Besides, in assay [10], the AC50 is 47 µM (active) and 55 µM (active). For the same compound, the result in assay [1], in assay [4], in [5], in assay [6], in assay [9] and in assay [10] was inactive.

`ClC1=C(Cl)[C@]2(Cl)[C@@H]3[C@H]4C[C@H]([C@@H]5O[C@H]45)[C@@H]3[C@@]1(Cl)C2(Cl)Cl`: the outcome in assay [1], in assay [2], in assay [5], in assay [6], in [8] and in [9] was inactive. Further, the outcome in assay [10] was inactive. For the same compound, the figures for the AC50 in assay [3], in [4] and in assay [7] were 9.88 µM (active), 7.22 µM (active) and 3.97 µM (active), respectively.

As for `CCCCCCCCCc1ccc(O)cc1`, the AC50 in assay [1] is 16.4 µM (active); in assay [3], 15.5 µM (active); in assay [4], 16.7 µM (active); in assay [5] it was 38.7 µM (active); in [6], 12.5 µM (active); in assay [7], 14.9 µM (active). Further, the AC50 in assay [8] was 15.1 µM (active); in assay [10], 16.9 µM (active). Also, the result in [2] and in assay [9] was inactive.

Regarding `CCC(=O)O[C@H]1CC[C@H]2[C@@H]3CCC4=CC(=O)CC[C@]4(C)[C@H]3CC[C@]12C`, the AC50 is 38.8 µM (active) in assay [1]; 28.4 µM (active) in assay [3]; 20.7 µM (active) in assay [5]; 34 µM (active) in assay [6]; 33.5 µM (active) in assay [7]; 30.3 µM (active) in [10]. Besides, the call in assay [2], in [4], in assay [8] and in [9] was inactive.

With `CO/C=C(/C(=O)OC)c1ccccc1COc1cccc(C(F)(F)F)n1`, the outcome in assay [1], in assay [2], in assay [4], in assay [5], in [6] and in assay [8] was inactive. Besides, the outcome in assay [9] and in [10] was inactive. The AC50 in assay [3] is 20 µM (active); in assay [7], 7.84 µM (active).

The values above are taken from PubChem BioAssay (EPA / NIEHS).
